Reference: PubChem BioAssay (EPA / NIEHS)
Inconclusive results are not listed. Activity calls are given as the source filed them. Rule for the calls, unless noted: active = hit-call score of the fitted dose curve at least 0.9, where 1 is the maximum; inactive = score below 0.9.

Key:
[1] = ATG_M_06_TRANS: Attagene TRANS-FACTORIAL HepG2 Assay for M06 Transcription Factor (Internal Marker) (AID 2282983; active = hit-call score of the fitted dose curve at least 0.9, where 1 is the maximum;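 note: reporter transcript level by RT-PCR then capillary electrophoresis fluorescence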); conditions: HepG2 Attagene TRANS M06 internal marker reporter
In short: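 HepG2 cells transiently transfected with GAL4-UAS multiple reporter units, dosed 24 h. Reporter RNA reverse-transcribed, PCR-amplified, 6-FAM-labeled, HpaI-digested and quantified by capillary electrophoresis; this internal-marker signal fitted upward relative to DMSO.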

[2] = molecular target: Transcriptional activator Myb (Homo sapiens) (UniProt P10242); assay: ATG_Myb_CIS: Attagene CIS-FACTORIAL HepG2 Assay for human Myeloblastosis (Myb) Proto-Oncogene Transcription Factor (AID 2282986); conditions: HepG2 Attagene CIS-FACTORIAL Myb reporter transcription; actives raise or lower the signal
In short: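 Transiently transfected HepG2 cells carrying a multiplexed cis-promoter reporter set report endogenous Myb activity after 24 h compound exposure. Reporter mRNA is read by RT-PCR with capillary electrophoresis of fluorescent products, fitted bidirectionally against DMSO.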

[3] = molecular target: Nuclear respiratory factor 1 (Homo sapiens) (UniProt Q16656); assay: ATG_NRF1_CIS: Attagene CIS-FACTORIAL HepG2 Assay for human Nuclear Respiratory Factor 1 (NRF1) Orphan Gene (AID 2282987); conditions: HepG2 NRF1 cis-element reporter, Attagene multiplex; actives raise or lower the signal
In short: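 HepG2 cells transiently transfected with multiple cis-regulated reporter units, exposed 24 h. Reporter mRNAs measured by RT-PCR, fluorescent labelling, HpaI digestion and capillary electrophoresis; bidirectional fitting against DMSO.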

[4] = ATG_NFI_CIS: Attagene CIS-FACTORIAL HepG2 Assay for human Nuclear Factor I (NFI) (AID 2282989); conditions: HepG2 cis-regulatory reporter, NFI response element transcription; actives raise or lower the signal
In short: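 Transfected HepG2 liver cells, exposed 24 h, supplied total RNA for oligo(dT) reverse transcription and reporter-specific PCR. Labelled, HpaI-cut fragments were sized by capillary electrophoresis; DMSO set the baseline for bidirectional fitting.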

[5] = molecular target: Myc proto-oncogene protein (Homo sapiens) (UniProt P01106); assay: ATG_Myc_CIS: Attagene CIS-FACTORIAL HepG2 Assay for human Myelocytomatosis (Myc) Proto-Oncogene Transcription Factor (AID 2282990); conditions: HepG2, Attagene cis-reporter transcription factor activity; actives raise or lower the signal
In short: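 Fluorescence intensity of reporter-specific cDNA fragments, separated by capillary electrophoresis, gives the signal. Transfected HepG2 cells carrying cis-promoter reporter constructs are incubated with compound for 24 h; DMSO serves as baseline.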

[6] = ATG_NF_kB_CIS: Attagene CIS-FACTORIAL HepG2 Assay for human Nuclear Factor Kappa B (NF-kB) (AID 2282991); conditions: HepG2 Attagene cis-factorial NF-kB reporter mRNA; actives raise or lower the signal
In short: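 HepG2 cells transfected with cis-promoter-driven reporter units, so endogenous transcription factor activity is measured. Reporter mRNA quantified 24 h after dosing by RT-PCR and capillary electrophoresis, with bidirectional fitting against DMSO.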

[7] = ATG_M_32_TRANS: Attagene TRANS-FACTORIAL HepG2 Assay for M32 Transcription Factor (Internal Marker) (AID 2282984; active = hit-call score of the fitted dose curve at least 0.9, where 1 is the maximum;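 note: transcript level of a background control reporter unit measured by RT-PCR and capillary electrophoresis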); conditions: HepG2 Attagene TRANS M32 internal marker reporter
In short: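 Capillary electrophoresis of 6-FAM-labelled reporter fragments gives the signal; data fitted for gain over DMSO negative control. Source: HepG2 cells bearing transient multiple reporter transcription units, 24 h exposure.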

[8] = molecular target: Nuclear receptor subfamily 4 group A member 2 (Homo sapiens) (UniProt P43354); assay: ATG_NURR1_TRANS: Attagene TRANS-FACTORIAL HepG2 Assay for human Nuclear Receptor Related Protein 1 (NURR1) (AID 2282985; active = hit-call score of the fitted dose curve at least 0.9, where 1 is the maximum); conditions: HepG2 Attagene TRANS reporter, mRNA readout
In short: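 HepG2 / transient MRTU transfection / 24 h compound exposure / RT-PCR + CE fluorescence of reporter mRNA / gain-of-signal vs DMSO.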

Measured: AC50

Nuclear receptor subfamily 4 group A member 2 (Homo sapiens), sequence (P43354 whole entry, looked up): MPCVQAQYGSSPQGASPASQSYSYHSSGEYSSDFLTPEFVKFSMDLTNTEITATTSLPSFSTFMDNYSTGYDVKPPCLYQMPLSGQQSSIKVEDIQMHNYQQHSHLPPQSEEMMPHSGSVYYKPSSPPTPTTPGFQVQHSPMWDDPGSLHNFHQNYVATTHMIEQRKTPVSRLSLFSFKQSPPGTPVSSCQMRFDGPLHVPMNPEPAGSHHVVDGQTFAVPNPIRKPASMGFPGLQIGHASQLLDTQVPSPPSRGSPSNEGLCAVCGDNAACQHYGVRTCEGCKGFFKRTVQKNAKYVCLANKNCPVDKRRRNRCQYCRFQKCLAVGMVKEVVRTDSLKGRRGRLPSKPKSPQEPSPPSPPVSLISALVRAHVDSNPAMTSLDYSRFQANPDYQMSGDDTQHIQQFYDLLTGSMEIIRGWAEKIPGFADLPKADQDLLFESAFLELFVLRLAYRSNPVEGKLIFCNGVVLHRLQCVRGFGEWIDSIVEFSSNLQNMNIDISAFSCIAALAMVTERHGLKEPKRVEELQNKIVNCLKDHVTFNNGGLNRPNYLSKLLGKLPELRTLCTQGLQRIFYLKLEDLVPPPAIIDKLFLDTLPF
Nuclear respiratory factor 1 (Homo sapiens), sequence (Q16656 whole entry, looked up): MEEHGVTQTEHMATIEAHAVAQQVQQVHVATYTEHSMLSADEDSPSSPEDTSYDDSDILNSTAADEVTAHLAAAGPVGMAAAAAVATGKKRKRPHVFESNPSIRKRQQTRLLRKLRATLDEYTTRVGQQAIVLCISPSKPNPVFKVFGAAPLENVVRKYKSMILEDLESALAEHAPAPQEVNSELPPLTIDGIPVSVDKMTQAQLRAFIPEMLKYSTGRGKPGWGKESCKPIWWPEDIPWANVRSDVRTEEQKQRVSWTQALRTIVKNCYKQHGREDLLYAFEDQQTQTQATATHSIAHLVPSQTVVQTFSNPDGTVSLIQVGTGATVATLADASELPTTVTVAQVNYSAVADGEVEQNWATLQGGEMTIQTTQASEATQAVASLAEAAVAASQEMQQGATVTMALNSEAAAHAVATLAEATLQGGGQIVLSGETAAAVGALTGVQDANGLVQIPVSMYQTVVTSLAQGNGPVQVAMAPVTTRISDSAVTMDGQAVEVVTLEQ
Myc proto-oncogene protein (Homo sapiens), sequence (P01106 whole entry, looked up, the tested form may be a part): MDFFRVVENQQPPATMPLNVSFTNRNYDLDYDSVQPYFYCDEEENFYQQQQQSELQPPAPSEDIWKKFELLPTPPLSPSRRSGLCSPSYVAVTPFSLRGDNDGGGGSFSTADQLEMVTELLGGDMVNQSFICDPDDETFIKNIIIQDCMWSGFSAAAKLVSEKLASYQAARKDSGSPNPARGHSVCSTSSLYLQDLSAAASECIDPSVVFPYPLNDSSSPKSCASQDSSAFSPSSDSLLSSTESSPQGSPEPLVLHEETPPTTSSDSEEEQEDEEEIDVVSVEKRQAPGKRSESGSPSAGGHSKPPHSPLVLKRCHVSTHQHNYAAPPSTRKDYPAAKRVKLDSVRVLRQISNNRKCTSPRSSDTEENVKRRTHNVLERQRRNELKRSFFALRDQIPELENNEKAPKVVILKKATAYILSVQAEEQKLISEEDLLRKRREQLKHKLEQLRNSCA
Transcriptional activator Myb (Homo sapiens), sequence (P10242 whole entry, looked up): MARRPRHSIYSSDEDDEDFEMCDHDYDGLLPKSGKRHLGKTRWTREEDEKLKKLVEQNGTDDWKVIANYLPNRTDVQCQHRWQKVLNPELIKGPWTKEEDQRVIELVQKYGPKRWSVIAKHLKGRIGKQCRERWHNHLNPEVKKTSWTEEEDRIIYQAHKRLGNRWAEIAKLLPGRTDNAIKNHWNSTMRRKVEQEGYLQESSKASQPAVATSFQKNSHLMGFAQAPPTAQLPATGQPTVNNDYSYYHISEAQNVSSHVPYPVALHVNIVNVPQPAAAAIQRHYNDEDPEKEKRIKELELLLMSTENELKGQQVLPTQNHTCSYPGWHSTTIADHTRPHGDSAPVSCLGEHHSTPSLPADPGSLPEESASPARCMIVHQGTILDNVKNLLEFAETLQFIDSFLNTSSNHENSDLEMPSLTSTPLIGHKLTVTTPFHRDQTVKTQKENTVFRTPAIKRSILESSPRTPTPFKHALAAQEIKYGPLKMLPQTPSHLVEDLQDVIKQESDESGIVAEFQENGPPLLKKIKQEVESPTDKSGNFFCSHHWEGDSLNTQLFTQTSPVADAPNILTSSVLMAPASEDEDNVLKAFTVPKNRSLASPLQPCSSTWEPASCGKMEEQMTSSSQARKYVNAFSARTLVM

CCOP(=S)(OCC)O/N=C(\C#N)c1ccccc1
inactive: [1] | [2] | [3] | [4] | [5] | [6]

CCCCCCCCCCCCOS(=O)(=O)O
inactive: [7] | [8] | [3] | [4] | [5]

CC(C)=CC1C(C(=O)OCc2cccc(Oc3ccccc3)c2)C1(C)C (stereo unspecified)
inactive: [7] | [2] | [3] | [4] | [5]

O=S(=O)(Oc1ccc(Cl)cc1)c1ccc(Cl)cc1
inactive: [1] | [8] | [2] | [3] | [4] | [5] | [6]

O=C(O)COc1cc(Cl)c(Cl)cc1Cl
inactive: [1] | [7] | [2] | [3] | [4] | [5]

CNC(=O)O/N=C/C(C)(C)S(C)(=O)=O
inactive: [7] | [8] | [2] | [3] | [4] | [5] | [6]

CCCCCCCCCCCCCCC(Br)C(=O)O (stereo unspecified)
active: [8] 26.4 µM | [3] 168 µM | [6] 50.4 µM
inactive: [7] | [4] | [5]

O=[N+]([O-])c1ccc(Cl)c([N+](=O)[O-])c1
inactive: [7] | [8] | [2] | [3] | [4]
active: [5] 3.71 µM

BrCc1ccc(Br)cc1
inactive: [1] | [8] | [2] | [3] | [4] | [5] | [6]

Cc1cc(C(F)(C(F)(F)F)C(F)(F)F)ccc1NC(=O)c1cccc(I)c1C(=O)NC(C)(C)CS(C)(=O)=O
inactive: [2] | [3] | [4] | [5]

C=CC(Cl)CCl (stereo unspecified)
inactive: [1] | [8] | [2] | [3] | [4] | [5]

Nc1ncn[nH]1
inactive: [1] | [2] | [3] | [4] | [5]

c1ccc2c(c1)Oc1ccccc1O2
inactive: [1] | [2] | [3] | [4] | [5] | [6]

COc1ccc([N+](=O)[O-])cc1O
inactive: [1] | [7] | [3] | [4] | [6]

CCCCN(CCCCO)N=O
inactive: [1] | [2] | [3] | [4] | [5] | [6]

C[As+](C)(C)CC(=O)[O-]
inactive: [2] | [3] | [4] | [5] | [6]

COC(=O)Nc1cccc(OC(=O)Nc2cccc(C)c2)c1
inactive: [1] | [2] | [3] | [4] | [5] | [6]

O=S1OC[C@@H]2[C@H](CO1)[C@]1(Cl)C(Cl)=C(Cl)[C@@]2(Cl)C1(Cl)Cl (stereo partly specified)
inactive: [1] | [2] | [3] | [4] | [5] | [6]

CCCSP(=S)(OCC)Oc1ccc(SC)cc1 (stereo unspecified)
inactive: [8] | [2] | [3] | [4]

O=C(NC(=O)c1c(F)cccc1F)Nc1cc(Cl)c(Oc2ncc(C(F)(F)F)cc2Cl)c(Cl)c1
inactive: [1] | [8] | [2] | [3] | [4] | [6]

O=S(=O)(c1ccc(Cl)cc1)c1cc(Cl)c(Cl)cc1Cl
inactive: [1] | [8] | [2] | [3] | [4] | [5] | [6]

CCOP(=O)(OCC)OC(=CCl)c1ccc(Cl)cc1Cl
inactive: [7] | [2] | [3] | [4] | [6]
active: [8] 100 µM

ClCc1ccccc1Cl
inactive: [7] | [8] | [2] | [3] | [4]

c1ccc2sc(SNC3CCCCC3)nc2c1
inactive: [7] | [8] | [2] | [3] | [4]
active: [5] 148 µM

COCCl
inactive: [1] | [7] | [2] | [3] | [4] | [5] | [6]

Cc1ccccc1OP(=O)(Oc1ccccc1)Oc1ccccc1
active: [8] 25.2 µM
inactive: [7] | [2] | [3] | [4] | [5] | [6]

C[C@H]1C(=O)O[C@@H]2CCN3CC=C(COC(=O)[C@](C)(O)[C@]1(C)O)[C@H]23
inactive: [1] | [2] | [3] | [4] | [6]

C#CCOC(=O)/C=C(C)/C=C/CC(C)CCCC(C)C (stereo unspecified)
active: [8] 16.6 µM
inactive: [1] | [2] | [3] | [4] | [5] | [6]

O=NN1CCOCC1
inactive: [1] | [8] | [2] | [3] | [4] | [5]

N#CCCC(Br)(C#N)CBr (stereo unspecified)
inactive: [7] | [8] | [2] | [3] | [5]
active: [4] 54.3 µM | [6] 33.4 µM

Cc1cc(-c2cc(C)c(N)c(C)c2)cc(C)c1N
inactive: [7] | [8] | [2] | [3] | [4] | [5] | [6]

Cc1c([N+](=O)[O-])c(C)c([N+](=O)[O-])c(C(C)(C)C)c1[N+](=O)[O-]
active: [8] 11.3 µM
inactive: [1] | [3] | [4] | [5]

CCCCCCCCCCCCc1cccc(S(=O)(=O)O)c1
inactive: [1] | [8] | [2] | [3] | [4] | [5] | [6]
